Results published in the supplement of paper PMC6897291.
Where a name gives a salt, the structure may show the parent alone.

Columns and labels:
[1] = system: U-2932; assay: growth inhibition by drug alone (1 - RLU/untreated control) (fraction); higher = stronger inhibition; settings: 177Lu-lilotomab satetraxetan 0 ug/ml
Procedure, shortened: (§1)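 RIVA or U-2932 cells were left untreated or pretreated for 18 h with a radiolabelled anti-CD37 antibody conjugate (~600 MBq/mg) at 0.5 µg/ml for RIVA or 1 µg/ml for U-2932. The cells were then washed and seeded at 3,000 cells/well on plates pre-printed with the Selleck Cambridge Cancer Compound library, dosed at 10/100 nM for RIVA and 10/1,000 nM for U-2932. From day 3, RealTime-Glo luminescence was read daily after 1 h at 37°C. Growth inhibition was taken as one minus RLU over the mean of the untreated no-drug wells, of which there were 48 per plate.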

[2] = system: RIVA; assay: as above; settings: 177Lu-lilotomab satetraxetan 0 ug/ml
Procedure, shortened: as §1

[3] = system: U-2932; assay: growth inhibition by drug plus 177Lu-lilotomab satetraxetan (1 - RLU/untreated control) (fraction); higher = stronger inhibition; settings: 177Lu-lilotomab satetraxetan 1 ug/ml
Procedure, shortened: as §1

[4] = system: RIVA; assay: as above; settings: 177Lu-lilotomab satetraxetan 0.5 ug/ml
Procedure, shortened: as §1

Structure (SMILES) | growth inhibition by drug alone ([1]; 10 nM, time (day): 3) | growth inhibition by drug alone ([1]; 10 nM, time (day): 4) | growth inhibition by drug alone ([1]; 10 nM, time (day): 5) | growth inhibition by drug alone ([1]; 10 nM, time (day): 6) | growth inhibition by drug alone ([1]; 1000 nM, time (day): 3) | growth inhibition by drug alone ([1]; 1000 nM, time (day): 4) | growth inhibition by drug alone ([1]; 1000 nM, time (day): 5) | growth inhibition by drug alone ([1]; 1000 nM, time (day): 6) | growth inhibition by drug alone ([2]; 10 nM, time (day): 3) | growth inhibition by drug alone ([2]; 10 nM, time (day): 4) | growth inhibition by drug alone ([2]; 10 nM, time (day): 5) | growth inhibition by drug alone ([2]; 10 nM, time (day): 6) | growth inhibition by drug alone ([2]; 100 nM, time (day): 3) | growth inhibition by drug alone ([2]; 100 nM, time (day): 4) | growth inhibition by drug alone ([2]; 100 nM, time (day): 5) | growth inhibition by drug alone ([2]; 100 nM, time (day): 6) | growth inhibition by drug plus 177Lu-lilotomab satetraxetan ([3]; 10 nM, time (day): 3) | growth inhibition by drug plus 177Lu-lilotomab satetraxetan ([3]; 10 nM, time (day): 4) | growth inhibition by drug plus 177Lu-lilotomab satetraxetan ([3]; 10 nM, time (day): 5) | growth inhibition by drug plus 177Lu-lilotomab satetraxetan ([3]; 10 nM, time (day): 6) | growth inhibition by drug plus 177Lu-lilotomab satetraxetan ([3]; 1000 nM, time (day): 3) | growth inhibition by drug plus 177Lu-lilotomab satetraxetan ([3]; 1000 nM, time (day): 4) | growth inhibition by drug plus 177Lu-lilotomab satetraxetan ([3]; 1000 nM, time (day): 5) | growth inhibition by drug plus 177Lu-lilotomab satetraxetan ([3]; 1000 nM, time (day): 6) | growth inhibition by drug plus 177Lu-lilotomab satetraxetan ([4]; 10 nM, time (day): 3) | growth inhibition by drug plus 177Lu-lilotomab satetraxetan ([4]; 10 nM, time (day): 4) | growth inhibition by drug plus 177Lu-lilotomab satetraxetan ([4]; 10 nM, time (day): 5) | growth inhibition by drug plus 177Lu-lilotomab satetraxetan ([4]; 10 nM, time (day): 6) | growth inhibition by drug plus 177Lu-lilotomab satetraxetan ([4]; 100 nM, time (day): 3) | growth inhibition by drug plus 177Lu-lilotomab satetraxetan ([4]; 100 nM, time (day): 4) | growth inhibition by drug plus 177Lu-lilotomab satetraxetan ([4]; 100 nM, time (day): 5) | growth inhibition by drug plus 177Lu-lilotomab satetraxetan ([4]; 100 nM, time (day): 6)
CC(C)(C)c1cc(NC(=O)Nc2ccc(-c3cn4c(n3)sc3cc(OCCN5CCOCC5)ccc34)cc2)no1 [Quizartinib (AC220)] | 0.0329 | -0.0112 | -0.0203 | 0.0321 | -0.0933 | -0.0955 | -0.0983 | 0.0473 | -0.0494 | -0.0577 | -0.051 | -0.0533 | -0.339 | -0.307 | -0.369 | -0.46 | 0.0106 | 0.0631 | 0.109 | 0.208 | -0.105 | -0.0657 | -0.0306 | 0.182 | 0.463 | 0.533 | 0.557 | 0.567 | 0.27 | 0.368 | 0.377 | 0.391
CCN1CCN(Cc2ccc(-c3cc4c(N[C@H](C)c5ccccc5)ncnc4[nH]3)cc2)CC1 | -0.00148 | 0.0172 | 0.023 | 0.0324 | -0.166 | -0.174 | -0.287 | -0.315 | -0.0711 | -0.0709 | -0.153 | -0.452 | -0.2 | -0.171 | -0.217 | -0.348 | -0.00551 | 0.0118 | 0.0153 | 0.0829 | -0.206 | -0.119 | -0.121 | -0.0824 | 0.45 | 0.538 | 0.553 | 0.545 | 0.314 | 0.416 | 0.435 | 0.409
O=C1C(Cl)=C(NCCN2CCOCC2)C(=O)c2ncccc21 | 0.114 | 0.106 | 0.0132 | 0.0178 | 0.227 | 0.184 | 0.124 | 0.0852 | 0.0132 | 0.0904 | -0.00365 | -0.238 | 0.102 | 0.139 | 0.12 | 0.0933 | 0.114 | 0.165 | 0.247 | 0.272 | 0.201 | 0.211 | 0.241 | 0.349 | 0.584 | 0.632 | 0.638 | 0.641 | 0.591 | 0.62 | 0.626 | 0.631
O=C(/C=C/c1cccnc1)NCCCCC1CCN(C(=O)c2ccccc2)CC1 | 0.935 | 0.894 | 0.825 | 0.783 | 0.982 | 0.985 | 0.984 | 0.985 | 0.983 | 0.983 | 0.982 | 0.979 | 0.981 | 0.982 | 0.982 | 0.98 | 0.909 | 0.859 | 0.812 | 0.758 | 0.984 | 0.985 | 0.986 | 0.988 | 0.991 | 0.991 | 0.99 | 0.99 | 0.99 | 0.99 | 0.991 | 0.991
Clc1ccc(Nc2nnc(Cc3ccncc3)c3ccccc23)cc1 [Vatalanib dihydrochloride (PTK787)] | 0.0493 | 0.0329 | -0.0325 | -0.0722 | 0.00749 | 0.0478 | -0.0105 | -0.12 | -0.0393 | -0.0522 | -0.084 | -0.232 | -0.0903 | -0.0658 | -0.0924 | -0.165 | -0.0142 | 0.0115 | 0.0124 | 0.0638 | -0.0725 | 0.0231 | -0.00359 | -0.0503 | 0.334 | 0.509 | 0.527 | 0.534 | 0.328 | 0.442 | 0.439 | 0.426
COc1cc(N2CCC(N3CCN(C)CC3)CC2)ccc1Nc1ncc(Cl)c(Nc2ccccc2S(=O)(=O)C(C)C)n1 | 0.0279 | 0.0267 | -0.0689 | -0.173 | 0.411 | 0.377 | 0.328 | 0.37 | -0.00616 | -0.0284 | -0.166 | -0.627 | -0.194 | -0.141 | -0.341 | -0.647 | -0.0224 | 0.0234 | 0.0221 | 0.0517 | 0.226 | 0.3 | 0.325 | 0.525 | 0.354 | 0.492 | 0.509 | 0.521 | 0.198 | 0.273 | 0.278 | 0.268
CC(C)C[C@H](NC(=O)CNC(=O)c1cc(Cl)ccc1Cl)B(O)O | -0.0591 | -0.0376 | 0.0132 | 0.111 | 0.983 | 0.984 | 0.984 | 0.985 | -0.217 | -0.196 | -0.201 | -0.298 | 0.177 | 0.166 | 0.0904 | -0.0331 | -0.0412 | -0.00704 | 0.027 | 0.197 | 0.984 | 0.985 | 0.985 | 0.987 | 0.38 | 0.491 | 0.522 | 0.525 | 0.656 | 0.686 | 0.668 | 0.59
